Only some compounds are listed: those with a hit (about 21% of all), similar ones and a draw of the others.
DT40 TDP1 CPT – growth inhibition of DT40 Tdp1-/-;hTDP1 cells with camptothecin (screen for TDP1 inhibitors). chicken DT40 Tdp1-/-;hTDP1 cells + 20 nM CPT, ATP luminescence, 48 h. 12% of 420,000 active. Potency, µM (top dose mostly 46.2 µM), inactives show at the top dose activity change, negative = growth inhibition, usual class: inhibitors. AID 686979; note: potency is the fitted concentration of half-maximal effect; % is set by controls: 0 for no effect and ±100 for the full control effect; nearly all actives have a fitted effect of over 55% in size
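Chicken DT40 Tdp1-/- cells complemented with human TDP1, 400 cells/well, exposed to compounds plus 20 nM camptothecin for at least 48 h at 37 C; viability read as ATP content by CellTiter-Glo luminescence.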
IL-1B inflam inh – inhibitors of inflammasome signaling (IL-1 beta secretion). THP-1 LPS/ATP IL-1B secretion, AlphaLISA, 16 h; active compounds read low. 4.7% of 360,000 active. activity change, % at 57.5 µM. AID 743279; in the data active = activity change below about -50%; inconclusive = mostly about -30% to -49%; note: % is set by controls: 0 for no effect and ±100 for the full control effect
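THP-1 cells pretreated 1 hr with compounds (up to 57.5 uM final), then stimulated with LPS (250 ng/mL final) plus ATP (1.25 mM final); secreted IL-1B measured by AlphaLISA after 16 hr, decreased signal indicating inhibition.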
D3 ag – agonists of human D3 dopamine receptor; P35462; D3R DiscoveRx beta-arrestin cells, luminescence, 90 min; max activation, %; 0.58% of 410,000 active; AID 652048; in the data active = max activation above about 30%; note: 0% is about no effect
Target sequence (P35462 whole entry, looked up): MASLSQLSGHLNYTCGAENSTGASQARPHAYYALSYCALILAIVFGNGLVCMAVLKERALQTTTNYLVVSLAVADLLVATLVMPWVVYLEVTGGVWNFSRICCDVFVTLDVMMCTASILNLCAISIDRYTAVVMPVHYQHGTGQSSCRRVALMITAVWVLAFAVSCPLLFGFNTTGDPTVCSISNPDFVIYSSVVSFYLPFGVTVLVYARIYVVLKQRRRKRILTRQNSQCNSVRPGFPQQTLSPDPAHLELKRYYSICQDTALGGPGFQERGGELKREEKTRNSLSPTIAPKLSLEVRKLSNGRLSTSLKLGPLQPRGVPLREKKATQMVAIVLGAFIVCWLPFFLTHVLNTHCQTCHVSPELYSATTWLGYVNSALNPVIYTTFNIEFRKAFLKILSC
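Cells at 1500/well, incubated overnight, then treated with pinned compounds (dopamine as control) for 90 min at 37 degrees C. DiscoveRx reagent added for 30 - 60 minutes at room temperature; luminescence read.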
D3 antag – D3 dopamine receptor (human) antagonism; D3R cells, DiscoveRx beta-arrestin luminescence, antagonist mode; active compounds read low; max response, negative = inhibition, %; 2.5% of 360,000 active; AID 652054; in the data active = max response below about -50%; inconclusive = no clear call, values can overlap the other calls; note: % is set by controls: 0 for no effect and ±100 for the full control effect
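Cells expressing the human receptor were seeded at 1500 cells/well, incubated overnight at 37 degrees C in 5% CO2, then exposed to library compounds with dopamine controls for 90 minutes at 37 degrees C before luminescent detection.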
TDP1 cell noCPT – qHTS for Inhibitors of human tyrosyl-DNA phosphodiesterase 1 (TDP1): qHTS in cells in absence of CPT | DT40 Tdp1-/- hTDP1 cells, no CPT, ATP luminescence, 48 h | Potency, µM (highest dose often 46.2 µM), without a hit: at the top dose activity change, negative = growth inhibition, hits mostly inhibitors | 15% of 420,000 active | AID 686978, 2013; note: potency is the fitted concentration of half-maximal effect; % is set by controls: 0 for no effect and ±100 for the full control effect; nearly all actives have a fitted effect of over 55% in size
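Camptothecin absent (DMSO only). Human TDP1-complemented DT40 knockout cells, 400 cells/well, 37 °C for minimum 48 hr; ATP measured via CellTiter-Glo, 30 min dark incubation, luminescence.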
ClpP mod – qHTS Assay for Activators of ClpP; ATP-dependent Clp protease proteolytic subunit (Bacillus subtilis (strain 168)), P80244; 1.9% of 340,000 active; Potency, µM (series often up to 57.5 µM), without a hit: at the highest dose activity change, negative = active; AID 651965, 2013; purified B. subtilis ClpP, FRET peptide cleavage, 20 min; active = well fitted falling curve with a large enough effect; inconclusive = small, poorly fitted or top-dose-only effect; inactive = no such curve, though single readings can be large or run the other way; note: potency is the fitted concentration of half-maximal effect; the source files actives as falling curves though it sought activators and does not explain the sign; nearly all actives have a fitted effect of over 65% in size
Target sequence (P80244 whole entry, looked up): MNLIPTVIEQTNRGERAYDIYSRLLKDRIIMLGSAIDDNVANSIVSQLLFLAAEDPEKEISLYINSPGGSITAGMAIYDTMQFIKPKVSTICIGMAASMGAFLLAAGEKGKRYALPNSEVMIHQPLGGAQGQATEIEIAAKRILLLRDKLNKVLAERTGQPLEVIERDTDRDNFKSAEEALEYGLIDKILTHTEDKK
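Buffer: 100 mM Tris/HCl pH8, 100 mM KCl, 0.05% low protease BSA, 2.5% glycerol, 0.01% Tween-20. ClpP 10 microg/mL final; 20 min RT; delta FRET normalized to ADEP and DMSO controls.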
The depositor's hits bear a star; i = inactive; ? = inconclusive; / = not tested or not shown; [ ] = dose if it differs, or a comment. Unless noted, calls come from the whole dose curve; as a rule, active = well fitted inhibition curve with a large enough effect; inconclusive = small, poorly fitted or top-dose-only effect; inactive = flat fitted curve, though single readings scatter.

SMILES	DT40 TDP1 CPT	IL-1B inflam inh	D3 ag	D3 antag	TDP1 cell noCPT	ClpP mod
CCN(CC1COc2ccccc2O1)C(=O)CN1C(=O)NC(C)(c2ccc(C)cc2)C1=O (stereo unspecified)	?	7.8	4.8	-6.3	23.1µM*	1.8%
OC1(c2ccc(Cl)c(Cl)c2)C[n+]2ccccc2N1Cc1ccccc1 (stereo unspecified)	13µM*	-84.9*	-12.0	-11.8	18.4µM*	/
Cc1nc2ccccc2c(=O)n1CCc1ccccc1	?	38.0	1.4	?	?	-0.2%
Cc1nn(CC(=O)Nc2ccc3c(c2)CCC3)c(C)c1[N+](=O)[O-]	-29.5%	11.9	-13.7	-29.5	-20.4%	0.2%
Cc1ccc(CN2CCC(CNC(=O)Nc3ccccc3F)CC2)cc1	0.9%	-53.0*	-13.2	-24.3	?	-0.7%
CCc1nc2c(OCC(=O)N3CCOCC3)cccn2c1N(C)C(=O)COc1ccccc1	4.9%	-11.9	1.6	-52.7*	-4.4%	-0.8%
CCc1ccc(CNC(=O)c2cc3cc(S(=O)(=O)N4CCCCC4)ccc3n2C)cc1	?	/	-7.0	/	13µM*	?
Cc1cc2c(c(=O)n1Cc1cccnc1)C(c1cccs1)C(C#N)=C(N)O2 (stereo unspecified)	-27.0%	56.3	-7.1	-51.0*	?	-3.2%
COC(=O)c1ccc(CN2C(=O)NC3(CCC(C)CC3)C2=O)cc1 (stereo unspecified)	5.0%	19.8	1.1	5.5	-16.3%	-3.0%
COCOCCn1cc(CN2CCS(=O)(=O)N(Cc3ccc(-c4ccc(C)cc4)cc3)C(CC(C)C)C2=O)nn1 (stereo unspecified)	-64.2%	-21.0	0.2	-24.7	?	-3.9%
c1ccc2c(c1)nnn2CNc1nccs1	9.2µM*	10.5	-0.4	14.3	-33.4%	1.1%
Cc1ccc(S(=O)(=O)NNc2nc3ccccc3nc2C(F)(F)F)cc1	?	-10.6	0.5	-54.5*	18.4µM*	-1.4%
Cc1cc2nc(-c3cccc(Cl)c3)c(CC3CCCCC3)n2c(C)c1Br	-26.8%	36.5	-3.1	20.1	?	-0.8%
O=C(CSc1nc2scc(-c3ccccc3)c2c(=O)[nH]1)N1CCOCC1	?	-9.8	2.7	12.5	-28.2%	-16.2%
O=C(O)CSc1c2c(nc3cc(C(=O)N4CCCC4)ccc13)CCCC2	7.0%	-11.4	-0.6	17.3	-3.0%	/
Cc1cccc(C)c1NC(=O)C(c1ccc(C(F)(F)F)cc1)n1c(=O)c(-c2ccccc2)nc2ccccc21 (stereo unspecified)	?	45.7	-6.7	0.5	?	1.4%
O=[N+]([O-])c1cc([N+](=O)[O-])c2cc3ccccc3nc2c1	0.259µM*	-102.0*	-27.6	-79.9*	0.517µM*	/
O=c1c2cc(Br)ccc2nc(-c2ccc(Cl)cc2)n1O	?	7.4	5.4	12.2	?	/
CCOc1ccc(NC(=O)NC(C)c2c(-n3cccc3)sc3c2CCN(CC)C3)cc1 (stereo unspecified)	20.6µM*	/	-19.3	/	18.4µM*	0.9%
CCc1nnc(NC(=O)C2CCN(C(=O)c3ccco3)CC2)s1	20.1%	20.0	-2.9	-10.0	1.5%	/
c1ccc(OCCOCCSc2ncccn2)cc1	-5.9%	12.1	7.1	65.9	-0.5%	20µM*
O=C(CCc1ccccc1)Nc1nnc(-c2ccc3c(c2)CCCC3)o1	18.4µM*	-16.8	-3.5	-3.1	?	-3.9%
COc1cccc(N2CC(C(=O)Nc3nnc(SCCC4OCCO4)s3)CC2=O)c1 (stereo unspecified)	-7.5%	i	2.3	19.9	2.1%	-1.4%
Cc1ccc(C(=O)CC(c2cccs2)S(=O)(=O)c2ccc(C)cc2)cc1 (stereo unspecified)	?	-7.7	0.8	-11.0	14.6µM*	-1.3%
COC(=O)CSc1nc(NC#N)nc(NC(C)C)n1	3.9%	37.2	-3.9	-2.1	-3.7%	0.5%
SMILES	DT40 TDP1 CPT	IL-1B inflam inh	D3 ag	D3 antag	TDP1 cell noCPT	ClpP mod
O=C(NCc1ccccc1)C(c1ccccc1F)N(C(=O)c1csnn1)C1CCCC1 (stereo unspecified)	-1.8%	-8.4	4.8	5.9	-25.5%	/
CCOc1ccc2nc(N3CCCC3C(=O)N3CCC(c4nc5ccccc5o4)CC3)nc(C)c2c1 (stereo unspecified)	-2.0%	/	/	/	-20.0%	/
c1ccc(C2(CN3CCNC[C@H]3Cc3cccc4ccccc34)CC2)cc1	?	-67.5*	-12.1	0.0	?	-0.9%
CC1=C(n2nnc([N+](=O)[O-])n2)C(c2cccnc2)C(C#N)=C(N)O1 (stereo unspecified)	9.2µM*	?	14.6	9.0	?	-2.7%
CCC(=O)Nc1nnc(-c2ccccn2)o1	8.0%	10.1	-0.8	1.0	-11.6%	?
Cc1cc(C(=O)O)ccc1NCc1cccnc1	7.5%	5.9	1.8	11.2	1.7%	-0.6%
CC12CCC(/C(=C/NNc3ccc([N+](=O)[O-])cc3[N+](=O)[O-])C1=O)C2(C)C (stereo unspecified)	18.4µM*	-6.5	-5.3	-27.1	18.4µM*	1.3%
CCOCCCNC(=O)N1CCN(S(=O)(=O)c2ccc3c(ccn3C)c2)CC1	/	/	-16.7	/	/	-0.7%
CCOC(=O)/C=C/C(=O)N1CCN(C(=O)/C=C/C(=O)OCC)CC1	?	-100.1*	-1.7	-7.2	20.6µM*	/
CCC(=O)N(Cc1cc(=O)[nH]c2ccccc12)c1ccccc1	-17.0%	11.2	-9.8	-8.2	-15.3%	/
COc1ccc(-n2c(CCc3ccccc3)nnc2SCC(=O)c2ccccc2)cc1	?	-79.6*	-5.2	?	?	-1.4%
COc1ccc(CN2CCC3(CCC(CNC(=O)c4ccco4)O3)CC2)c(OC)c1C (stereo unspecified)	-4.5%[9.04 µM]	/	/	/	-28.2%	/
Cc1cccc(N2CCN(C(=O)C3CCN(S(=O)(=O)c4cn(C)cn4)CC3)CC2)c1C	?	/	0.5	/	?	1.3%
O=C(CSc1ccccc1)NNC(=O)c1ccncc1	-2.8%	29.0	1.6	0.0	-17.8%	/

Source: PubChem
